Shown are actives, neighbours in structure and some others; about 1.3% of the full set was active somewhere.
Cardiac RTF inh = cardiac RTF calcium desensitization | P19429+P45379 | IANBD-labeled cardiac RTF, Ca2+ fluorescence | inhibition, % at 7.15 µM | 340,000 tested, 0.12% active;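 active means inhibition above the mean inhibition of all tested compounds plus 3 SD, cut at about 17% in these data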;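 further: assay run at fixed EC70 calcium of 1.6 mM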
CRFBP-R2 agonist = agonists of human CRF-binding protein/CRF-R2 receptor complex | HEK293 CRF-R2/CRF-BP, calcium dye fluorescence (FLIPR); percent of saturating CRF peptide response | activation, % at 13.2 µM | 350,000 tested, 0.46% active | AID 588473;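 active means activation of at least 50%, plus an integration ratio under a set limit after plate pattern correction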;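 further: plate controls were neutral control wells without compound for no effect and CRF at EC100 for full effect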
LANA DNA inh = KSHV C-LANA DNA binding inhibition. inhibition, % at 9 µM. 340,000 tested, 0.078% active. MBP-C-LANA/FAM-LBS DNA binding, fluorescence polarization;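 active means highest replicate inhibition at or above 60% at 9 µM, even if other replicates fall short; inactive means all replicates below 60% inhibition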;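 further: 0% = neutral control wells and 100% = 4 µM acridine orange control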
cardiac RTF act = increases calcium sensitivity of human cardiac regulated thin filaments; IANBD-labeled TnC RTF fluorescence at EC20 calcium; 0% EC20 calcium, 100% full calcium; activation, % at 7.2 µM; 340,000 tested, 0.24% active; P19429+P45379;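 active means activation above the mean over all tested compounds plus 3 SD, cut at about 30% in these data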;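 further: rise in fluorescence read as greater calcium sensitivity of cardiac thin filaments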
Keap1 Nrf2 FP = inhibitors of human Keap1-Nrf2 protein-protein interaction | Q14145 | Keap1 Kelch-Nrf2 peptide fluorescence polarization, 1536-well | inhibition, % at 9.4 µM | 340,000 tested, 0.15% active; in the data active means inhibition above about 12%;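 further: human Keap1 Kelch domain with fluorescein labeled Nrf2 9mer peptide probe; 0% = neutral control wells and 100% = peptide positive control; higher means more block of Keap1 binding to Nrf2 peptide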
Target sequence (Q14145 whole entry, looked up, the tested form may be a part): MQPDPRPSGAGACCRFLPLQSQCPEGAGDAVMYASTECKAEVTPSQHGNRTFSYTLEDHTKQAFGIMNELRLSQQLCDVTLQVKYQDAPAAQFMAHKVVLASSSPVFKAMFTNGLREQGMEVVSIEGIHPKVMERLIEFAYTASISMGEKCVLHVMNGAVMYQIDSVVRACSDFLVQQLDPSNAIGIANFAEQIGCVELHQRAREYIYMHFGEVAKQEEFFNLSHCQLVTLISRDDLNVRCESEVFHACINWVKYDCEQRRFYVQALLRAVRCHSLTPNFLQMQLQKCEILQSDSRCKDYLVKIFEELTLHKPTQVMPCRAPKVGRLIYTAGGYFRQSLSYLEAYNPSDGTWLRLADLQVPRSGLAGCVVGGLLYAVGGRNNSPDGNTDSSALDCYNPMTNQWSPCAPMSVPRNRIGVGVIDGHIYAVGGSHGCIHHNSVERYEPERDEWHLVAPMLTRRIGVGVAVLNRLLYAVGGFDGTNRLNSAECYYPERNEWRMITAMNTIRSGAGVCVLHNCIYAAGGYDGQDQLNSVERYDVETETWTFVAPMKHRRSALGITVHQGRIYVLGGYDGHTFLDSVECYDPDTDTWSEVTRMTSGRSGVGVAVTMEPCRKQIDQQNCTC
CRFBP-R2 block = CRF-BP/CRF-R2 complex antagonism | inhibition, % at 11.8 µM | 350,000 tested, 0.59% active | HEK293 CRF-R2/CRF-BP, CRF-induced calcium fluorescence;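 active means inhibition of the ligand-induced calcium signal above about 50% at the single tested concentration, limit read from the data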
Keap1 TSA = binders of human Keap1 Kelch domain. max delta Tm, degrees C. Keap1 Kelch thermal shift, delta Tm; stronger effect = higher value. 400 tested, 8% active. shares compounds with Keap1 Nrf2 FP; in the data active means max delta Tm above about 0.48 degrees C
Dye-only ctr = counter-screen for Keap1 thermal shift hits: dye-only artifacts; shares compounds with Keap1 Nrf2 FP; Sypro Orange dye-only thermal melt, no protein, delta Tm; top dose 26 µM; delta Tm, degrees C (concentration not given with the values); 140 tested, under 10 active; AID 651858;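 active means at highest dose tested, delta Tm positive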
* hit, by the source's call; i = inactive; / = not tested or not shown.

SMILES	Cardiac RTF inh	CRFBP-R2 agonist	LANA DNA inh	cardiac RTF act	Keap1 Nrf2 FP	CRFBP-R2 block	Keap1 TSA	others
CCCCc1ccc(NC(=O)Nc2cccnc2)cc1	4	1	0	-5	3	-8	/
Cc1cscc1NC(=O)/C=C/C(=O)O	/	-2	18	/	33*	-17	-0.18
Cc1noc(C)c1C(=O)N1CCC(Cc2ccccc2)CC1	-14	-1	-1	2	2	4	/
CCOC(=O)c1nnn(-c2nonc2N)c1CNc1ccccc1	3	-2	0	-2	-2	18	/
CCN(CC)c1ccc(C2NC(=O)c3ccccc3N2)cc1 (centres undefined)	1	0	0	-5	-1	-7	/
CCN1CCc2c(sc(NC(=S)NC(=O)c3ccc(Cl)cc3)c2C(N)=O)C1	-14	16	1	-3	-10	-3	/
CCN1CCN(S(=O)(=O)c2ccc(Cl)c(C(=O)NC3CCC(C)CC3)c2)CC1 (centres undefined)	-2	-2	13	-1	29*	-5	-0.09	Dye-only ctr=-25
C/C(C/C(C)=C1/SC(=S)NC1=O)=C1\SC(=S)NC1=O	-6	1	32	-5	49*	13	2*
Cc1nnc(NC(=O)c2ccc3c(c2)NC(=O)CS3)s1	4	0	0	-5	18*	-5	-0.13
CNC(=O)c1ccc(NC(=O)CC23CC4CC(CC(C4)C2)C3)cc1	-9	2	0	-7	-2	6	/
Cc1nc(-c2ccc(S(=O)(=O)N3CCCN(CCc4ccccc4)CC3)s2)cs1	/	2	30	/	63*	10	-0.22
CCOC(=O)CSc1nnc(-c2ccccc2OC)o1	3	-1	0	-1	-2	-26	/
O=C(Nn1cnnc1)c1ccc(Cl)c(Cl)c1	-10	1	12	6	22*	11	-0.05
CCN1CCN(S(=O)(=O)c2ccc(Cl)c(C(=O)NC3CCCCC3)c2)CC1	-9	0	2	-3	-4	9	/
CCCCC1OC23CCCCC2C(C#N)(C#N)C1(C#N)C(=N)O3 (centres undefined)	-32	4	45	46*	24*	-12	-0.15	Dye-only ctr=-29
O=C(NCc1nnc(SCC(=O)N2CCCC2)o1)c1ccccc1F	-3	-1	0	-1	3	0	/
Clc1ccc(C2=CC(c3ccco3)n3ncnc3N2)cc1 (centres undefined)	-205	349*	48	217*	28*	-100	-0.02	Dye-only ctr=-34
COc1ccc(Nc2nc3ccccc3nc2-n2nc(C)cc2C)cc1	3	9	14	-5	43*	-26	-0.16
C=CCn1c(O)c(CN2CCOCC2)c(C)c(C#N)c1=O	-15	10	16	14	14*	-8	0.09
O=C(O)CCCCCN1C(=O)CSC1=S	0	0	0	1	0	7	/
COc1ccc(Br)cc1CNCC1CCCO1 (centres undefined)	0	1	19	-3	36*	-3	-0.18
Cc1c(C(=O)O)oc2c1/C(=N\O)CC(C)(C)C2	0	-1	0	0	-4	17	/
Cc1ccc(NC(=O)CN2C(=O)NC3(CCCC3)C2=O)cc1S(=O)(=O)N1CCCCC1	6	1	1	-5	-3	-14	/
C/C(=N\NC(=O)c1ccc(CSc2nncn2C)cc1)c1ccc(C#N)cc1	-9	0	-4	2	-2	0	/
COCCCNc1nc(N)c([N+](=O)[O-])c(Nc2cc(OC)ccc2OC)n1	/	-1	16	/	38*	-39	-0.08
SMILES	Cardiac RTF inh	CRFBP-R2 agonist	LANA DNA inh	cardiac RTF act	Keap1 Nrf2 FP	CRFBP-R2 block	Keap1 TSA	others
CCOC(=O)c1c(C)oc2c1c(C=NCCO)c(O)c1ccccc12	-21	11	8	24	23*	3	-0.18	Dye-only ctr=-29
COc1cc(OC)c(/C=C2\SC(=O)N(CC(=O)Nc3ccccc3F)C2=O)c(OC)c1	-3	2	2	-1	1	-6	/
CCCc1cc(NC(=O)COC(=O)c2nccnc2N)n(-c2ccccc2)n1	-3	0	26	5	57*	0	-0.08
Cc1ccc(C(=O)N/C(=C\c2ccc(-c3ccccc3[N+](=O)[O-])o2)C(=O)NCCCN(C)C)cc1	-12	3	32	11	14*	-5	0.02
O=C1C2C3CC(C2C(=O)N1c1cccc(Cl)c1)[C@H](O)C3O (some centres undefined)	2	1	-4	-2	-4	-12	/
CCCCN(C(=O)CC1CCCCC1)c1c(N)n(CC(C)C)c(=O)[nH]c1=O	-10	-1	/	2	50*	5	-0.14
CCC(=O)c1cn(CC(=O)Nc2ccc(OC)cc2)c2ccccc12	-5	0	26	2	55*	-8	0.01
Cn1nc(-c2ccccc2)c2nc3ccccc3nc21	-9	253	33	52*	54*	-205	-0.08	Dye-only ctr=-28
Cc1nc2[nH]c(=S)[nH]c(=O)c2nc1C	-1	2	2	0	-2	-3	/
COc1ccc(N(C(=O)CNC(=O)c2cccs2)C(C(=O)NCC2CCCO2)c2ccc(OC)c(OC)c2)cc1 (centres undefined)	0	-2	-1	-1	1	11	/
OC(CCN1CCC2(CC1)OCCO2)C(F)(F)F (centres undefined)	-7	-2	8	12	19*	14	-0.12
COc1ccc(C2=CC(c3ccco3)n3ncnc3N2)cc1 (centres undefined)	-98	170*	40	83*	20*	-144	-0.16	Dye-only ctr=-28
COc1ccc(Cn2c(C)nc3c(c(=O)c4ccccc4n3C)c2=O)cc1	-5	0	-2	-3	1	-4	/
COC(=O)/C(=C/c1ccc(F)cc1)NC(C)=O	-4	3	1	-4	1	12	/
COCCOC(=O)C1=C(N)OC2=C(C(=O)CC(C)(C)C2)C1c1cccnc1 (centres undefined)	1	0	0	5	1	-35	/
CC(C)Cc1ccc(C(C)C(=O)Nc2nccs2)cc1 (centres undefined)	10	30	-1	-5	-2	-99	/
CCSc1ncc(Cl)c(C(=O)Nc2ccccc2OC)n1	-4	0	5	-6	23*	-4	-0.2
COc1ccc(N2CCN(C(=O)CCCNC(=O)Cn3cnc4sc(C)c(C)c4c3=O)CC2)cc1	-6	1	-1	-6	-1	17	/
N#C/C(=C(/O)COc1ccccc1)c1nc2ccccc2s1	0	40	-1	-2	-3	41	/
Cc1ccc(Cn2c(=N)c(C(=O)NC3CCCC3)cc3c(=O)n4ccccc4nc32)cc1	-12	4	-1	-2	16*	6	-0.15	Dye-only ctr=-27
